Results filed as inconclusive are left out. Active and inactive are the calls of the source. Unless noted, calls come from the whole dose curve; as a rule, active = well fitted curve in the direction sought with a large enough effect in the repeat runs; inconclusive = weak or mixed curves; inactive = no such curve, though single readings can be large; an effect the other way counts as inactive or inconclusive.
What was measured:
[1] = biological target: Androgen receptor (Homo sapiens) (UniProt P10275); test: qHTS assay to identify small molecule agonists of the androgen receptor (AR) signaling pathway in the presence of an antagonist (AID 1259381; calls by dose curve; note: nearly all actives have a fitted effect of over 15% in size)
Procedure, shortened: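 Here, 15-concentration compound series were pin-transferred onto MDA-kb2 MMTV-luciferase cells already dosed with nilutamide (3.0uM final). After 16hr at 37C, ONE-Glo was added and luminescence read 30min later at room temperature.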

[2] = qHTS assay to identify small molecule antagonists of the estrogen receptor beta (ER-beta) signaling pathway - cell viability counter screen (AID 1259382);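 note: HEK293T cells carrying ER-beta-UAS-bla reporter stimulated with estradiol; series mostly up to about 92 µM; nearly all actives have a fitted effect of over 55% in size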
Procedure, shortened: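 Tox21 10K library tested in qHTS format on ER-beta-bla HEK293T cells stimulated with 1nM E2; 16 hr treatment at 37C. Same-well CellTiter-Glo luminescence served as the cell viability measure.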

[3] = qHTS assay to identify small molecule agonists or antagonists of the thyroid stimulating hormone receptor (TSHR) signaling pathway - wild type cell line counter screen (AID 1259384; calls by dose curve)
Procedure, shortened: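 Wild-type Hek293 cells, 800/well, 18 h at 37C, then compound with Ro20-1724 for 30 min RT. cAMP by HTRF (cAMP-d2/anti-cAMP cryptate), 1 h RT, fluorescence read. 15 concentrations, triplicates.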

[4] = qHTS assay to identify small molecule agonists of the estrogen receptor alpha (ER-alpha) signaling pathway in the presence of an antagonist - cell viability counter screen (AID 1259386);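 note: series mostly up to about 92 µM; cells exposed to compounds for 22 h at 37 °C before the viability read; nearly all actives have a fitted effect of over 30% in size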
Procedure, shortened: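 Fluorescent CellTiter-Fluor viability signal from VM7Luc4E2 cells, with the reagent added during the final hour of a 22hr compound exposure at 37C in the presence of 10.0nM ICI-182,780.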

[5] = biological target: Progesterone receptor (Homo sapiens) (UniProt P06401); test: qHTS assay to identify small molecule agonists of the progesterone receptor (PR) signaling pathway (AID 1346784; calls by dose curve; note: nearly all actives have a fitted effect of over 30% in size)
Procedure, shortened: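 Beta-lactamase reporter read-out: after 16 hr compound treatment at 37C and a further 2 hr at room temperature with LiveBLAzer B/G FRET substrate, fluorescence was measured in PR-UAS-bla HEK 293T cells grown in 2% charcoal-stripped serum.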

[6] = biological target: Progesterone receptor (Homo sapiens) (UniProt P06401); test: qHTS assay to identify small molecule antagonists of the progesterone receptor (PR) signaling pathway (AID 1346795; active = well fitted inhibition curve with a large enough effect in the signal ratio in the repeat runs, not every such curve was filed as active; the % refers to the signal ratio; note: potency is the fitted concentration of half-maximal effect)
Procedure, shortened: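 Read-out is fluorescence from the LiveBLAzer B/G FRET substrate, cleaved by a UAS-controlled beta-lactamase in PR-UAS-bla HEK293T cells after 16 hr exposure to compound plus 1 nM promegestone (final), followed by 2 hr at room temperature.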

[7] = qHTS assay to identify small molecule agonists of the progesterone receptor (PR) signaling pathway - cell viability counter screen (AID 1346799; calls by dose curve; note: nearly all actives have a fitted effect of over 45% in size)
Procedure, shortened: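 Luminescence from CellTiter-Glo, added after the beta-lactamase FRET read in the same wells, gave cytotoxicity in PR-UAS-bla HEK293T cells treated with compounds for 16 hr at 37C.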

[8] = qHTS assay to identify small molecule antagonists of the TGF-beta/Smad signaling pathway - cell viability counter screen (AID 1346824); note: nearly all actives have a fitted effect of over 50% in size
Procedure, shortened: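 SBE-bla HEK 293T cells, incubated overnight, then compound plus 0.25 ng/mL TGF-beta1 (stock added) for 5 hr at 37 C. Viability was read in the same wells by CellTiter-Glo luminescence after 30 min at room temperature.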

[9] = qHTS assay to identify small molecule agonists of the TGF-beta/Smad signaling pathway - cell viability counter screen (AID 1346829); note: top concentration of the series differs between compounds; nearly all actives have a fitted effect of over 45% in size
Procedure, shortened: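 Same-well cytotoxicity: CellTiter-Glo added after the 2 hr room-temperature beta-lactamase substrate step, luminescence measured 30 min later; cells had 5 hr of compound at 37 C.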

[10] = qHTS assay to identify small molecule agonists of the TGF-beta/Smad signaling pathway (AID 1346859; active = well fitted activation curve with a large enough effect in the signal ratio in the repeat runs, not every such curve was filed as active; the % refers to the signal ratio; note: series mostly up to about 77 µM)
Procedure, shortened: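 SBE-bla HEK 293T, 4,000 cells/well, plated o/n; cpd in DMSO, 5 hr, 37 C/5% CO2; B/G FRET substrate 2 hr RT; ex 405, em 460/530 nm.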

[11] = biological target: Thyrotropin-releasing hormone receptor (Homo sapiens) (UniProt P34981); test: qHTS assay to identify small molecule antagonists of the thyrotropin-releasing hormone receptor (TRHR) signaling pathway (AID 1346877; active = well fitted inhibition curve with a large enough effect in the repeat runs, not every such curve was filed as active; note: series mostly up to about 51 µM)
Procedure, shortened: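 In this cell-based calcium flux format, HEK293 cells expressing TRHR received test compound for 5 min before the agonist TRH (1 nM final). Dye loading lasted 2 h at 37 °C.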

[12] = biological target: Thyrotropin-releasing hormone receptor (Homo sapiens) (UniProt P34981); test: qHTS assay to identify small molecule agonists of the thyrotropin-releasing hormone receptor (TRHR) signaling pathway (AID 1346891; calls by dose curve; note: series mostly up to about 58 µM)
Procedure, shortened: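 Intracellular calcium rise, read as fluorescence every second for 3 min, served as the agonist signal in dye-loaded HEK293 cells expressing TRHR; each compound ran at 15 concentrations in triplicate.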

[13] = Human pregnane X receptor (PXR) small molecule agonists, qHTS cell viability counter screen (AID 1346977); note: nearly all actives have a fitted effect of over 50% in size
Procedure, shortened: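 PXR-Luc HepG2, 2,000 cells/well, 5% charcoal-stripped FBS; 5hr settle; cpd 24hr, 37C/5% CO2; CellTiter-Fluor at 23hr, read 1hr later (fluorescence).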

[14] = Caspase-3/7 induction in HepG2 cells by small molecules, qHTS assay (AID 1346978); note: nearly all actives have a fitted effect of over 15% in size
Procedure, shortened: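 Wild-type HepG2 cells, 2,000/well, settled 5 hr at 37 C and 5% CO2, then compound-treated for 17 hr; caspase-3/7 activity read by luminescent Caspase-Glo 3/7 after 30 min at room temperature.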

[15] = Caspase-3/7 induction in CHO-K1 cells by small molecules, qHTS cell viability counter screen (AID 1346979); note: nearly all actives have a fitted effect of over 35% in size
Procedure, shortened: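 Cells (CHO-K1, wild type) are plated at 1,500 per well and incubated 5hr. Test compounds in DMSO are then pinned in, followed by 16hr at 37C and 5% CO2. Viability is read by CellTiter-Fluor fluorescence after 1hr.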

[16] = Caspase-3/7 induction in CHO-K1 cells by small molecules, qHTS assay (AID 1346980); note: nearly all actives have a fitted effect of over 15% in size
Procedure, shortened: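 Wild-type CHO-K1 cells exposed to compounds for 17hr at 37 C, 5% CO2. Caspase-3/7 activity then measured by Caspase-Glo 3/7 luminescence after 30min at room temperature.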

[17] = Caspase-3/7 induction in HepG2 cells by small molecules, qHTS cell viability counter screen (AID 1346981); note: series mostly up to about 92 µM; nearly all actives have a fitted effect of over 30% in size
Procedure, shortened: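 Counter screen for cytotoxicity: HepG2 exposed 16 hr to compounds, then CellTiter-Fluor viability signal (fluorescence, 1 hr reagent incubation).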

[18] = biological target: Estrogen receptor (Homo sapiens) (UniProt P03372); test: qHTS assay to identify small molecule agonists of the estrogen receptor alpha (ER-alpha) signaling pathway in the presence of an antagonist (AID 1259383; calls by dose curve; note: top concentration of the series differs between compounds; nearly all actives have a fitted effect of over 15% in size)
Procedure, shortened: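 In VM7Luc4E2 cells, 4,000 per well, compounds at 15 concentrations were co-incubated 22hr at 37C with 10.0nM final ICI-182,780. Luminescence from the stably transfected 4×ERE-luciferase reporter was recorded 30min after ONE-Glo addition.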

[19] = biological target: Thyrotropin receptor (Homo sapiens) (UniProt P16473); test: qHTS assay to identify small molecule antagonists of the thyroid stimulating hormone receptor (TSHR) signaling pathway (AID 1259385; calls by dose curve; note: nearly all actives have a fitted effect of over 20% in size)
Procedure, shortened: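 TSHR-HEK293 cells (800/well) plated 18 h, then compounds with Ro20-1724 and TSH at 1.5 ng/mL final, 30 min at room temperature. cAMP quantified by HTRF (cAMP-d2/anti-cAMP-cryptate, 1 h); 15 concentrations in triplicate.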

[20] = qHTS assay to identify small molecule antagonists of the progesterone receptor (PR) signaling pathway - cell viability counter screen (AID 1346798);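 note: HEK293T PR-UAS-bla cells stimulated with the agonist R5020; series mostly up to about 92 µM; nearly all actives have a fitted effect of over 50% in size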
Procedure, shortened: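 HEK293T PR-UAS-bla, 2% charcoal-stripped FBS; 4 hr pre-plate; cpd + R5020, 16 h 37C; LiveBLAzer read first; then CellTiter-Glo 30 min RT, luminescence.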

Measured: Potency

Sequence of Thyrotropin receptor (Homo sapiens) (P16473 whole entry, looked up): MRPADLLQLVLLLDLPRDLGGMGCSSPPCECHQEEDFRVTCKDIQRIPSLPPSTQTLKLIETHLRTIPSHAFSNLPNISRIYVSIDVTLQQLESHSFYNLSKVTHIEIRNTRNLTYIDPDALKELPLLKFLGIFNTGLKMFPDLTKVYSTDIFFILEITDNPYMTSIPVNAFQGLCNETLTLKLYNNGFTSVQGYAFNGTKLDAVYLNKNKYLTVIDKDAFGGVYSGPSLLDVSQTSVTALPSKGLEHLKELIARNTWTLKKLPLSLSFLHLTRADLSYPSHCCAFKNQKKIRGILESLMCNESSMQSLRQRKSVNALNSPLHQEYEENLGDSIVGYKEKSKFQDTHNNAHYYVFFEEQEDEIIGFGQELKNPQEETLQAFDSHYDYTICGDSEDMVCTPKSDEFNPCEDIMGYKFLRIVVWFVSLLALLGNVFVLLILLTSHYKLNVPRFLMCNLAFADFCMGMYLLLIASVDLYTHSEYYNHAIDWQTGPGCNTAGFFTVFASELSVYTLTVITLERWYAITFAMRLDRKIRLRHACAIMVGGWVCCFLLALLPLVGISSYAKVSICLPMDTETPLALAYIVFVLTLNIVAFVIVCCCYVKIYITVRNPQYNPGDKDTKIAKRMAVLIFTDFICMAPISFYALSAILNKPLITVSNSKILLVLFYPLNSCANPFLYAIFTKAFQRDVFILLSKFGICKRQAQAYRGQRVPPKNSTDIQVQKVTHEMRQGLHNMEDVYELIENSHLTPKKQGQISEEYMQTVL
Sequence of Estrogen receptor (Homo sapiens) (P03372 whole entry, looked up): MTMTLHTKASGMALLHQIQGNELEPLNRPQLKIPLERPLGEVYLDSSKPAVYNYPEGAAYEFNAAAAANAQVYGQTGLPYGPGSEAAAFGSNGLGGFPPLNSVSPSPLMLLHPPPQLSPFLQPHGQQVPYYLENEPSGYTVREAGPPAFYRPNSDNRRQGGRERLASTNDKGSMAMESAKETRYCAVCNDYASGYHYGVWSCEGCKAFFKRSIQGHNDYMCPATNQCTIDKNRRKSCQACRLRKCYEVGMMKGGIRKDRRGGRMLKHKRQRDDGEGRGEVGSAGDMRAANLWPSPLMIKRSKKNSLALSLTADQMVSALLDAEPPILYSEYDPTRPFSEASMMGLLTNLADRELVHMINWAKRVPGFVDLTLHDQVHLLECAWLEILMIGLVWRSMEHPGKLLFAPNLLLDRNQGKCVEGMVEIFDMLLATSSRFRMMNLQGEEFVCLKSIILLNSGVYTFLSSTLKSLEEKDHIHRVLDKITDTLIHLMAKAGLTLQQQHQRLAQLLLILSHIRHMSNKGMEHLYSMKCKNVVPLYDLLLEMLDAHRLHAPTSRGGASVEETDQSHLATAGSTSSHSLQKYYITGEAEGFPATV
Sequence of Thyrotropin-releasing hormone receptor (Homo sapiens) (P34981 whole entry, looked up): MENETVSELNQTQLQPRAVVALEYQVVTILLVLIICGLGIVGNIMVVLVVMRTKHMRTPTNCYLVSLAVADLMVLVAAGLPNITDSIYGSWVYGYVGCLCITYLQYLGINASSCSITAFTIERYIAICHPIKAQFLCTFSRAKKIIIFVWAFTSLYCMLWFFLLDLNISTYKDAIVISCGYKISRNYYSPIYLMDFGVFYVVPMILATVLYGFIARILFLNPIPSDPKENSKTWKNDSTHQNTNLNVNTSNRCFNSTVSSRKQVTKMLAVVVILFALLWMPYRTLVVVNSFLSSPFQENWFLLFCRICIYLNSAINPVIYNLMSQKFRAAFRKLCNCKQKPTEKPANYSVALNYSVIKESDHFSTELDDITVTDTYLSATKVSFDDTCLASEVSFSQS
Sequence of Progesterone receptor (Homo sapiens) (P06401 whole entry, looked up): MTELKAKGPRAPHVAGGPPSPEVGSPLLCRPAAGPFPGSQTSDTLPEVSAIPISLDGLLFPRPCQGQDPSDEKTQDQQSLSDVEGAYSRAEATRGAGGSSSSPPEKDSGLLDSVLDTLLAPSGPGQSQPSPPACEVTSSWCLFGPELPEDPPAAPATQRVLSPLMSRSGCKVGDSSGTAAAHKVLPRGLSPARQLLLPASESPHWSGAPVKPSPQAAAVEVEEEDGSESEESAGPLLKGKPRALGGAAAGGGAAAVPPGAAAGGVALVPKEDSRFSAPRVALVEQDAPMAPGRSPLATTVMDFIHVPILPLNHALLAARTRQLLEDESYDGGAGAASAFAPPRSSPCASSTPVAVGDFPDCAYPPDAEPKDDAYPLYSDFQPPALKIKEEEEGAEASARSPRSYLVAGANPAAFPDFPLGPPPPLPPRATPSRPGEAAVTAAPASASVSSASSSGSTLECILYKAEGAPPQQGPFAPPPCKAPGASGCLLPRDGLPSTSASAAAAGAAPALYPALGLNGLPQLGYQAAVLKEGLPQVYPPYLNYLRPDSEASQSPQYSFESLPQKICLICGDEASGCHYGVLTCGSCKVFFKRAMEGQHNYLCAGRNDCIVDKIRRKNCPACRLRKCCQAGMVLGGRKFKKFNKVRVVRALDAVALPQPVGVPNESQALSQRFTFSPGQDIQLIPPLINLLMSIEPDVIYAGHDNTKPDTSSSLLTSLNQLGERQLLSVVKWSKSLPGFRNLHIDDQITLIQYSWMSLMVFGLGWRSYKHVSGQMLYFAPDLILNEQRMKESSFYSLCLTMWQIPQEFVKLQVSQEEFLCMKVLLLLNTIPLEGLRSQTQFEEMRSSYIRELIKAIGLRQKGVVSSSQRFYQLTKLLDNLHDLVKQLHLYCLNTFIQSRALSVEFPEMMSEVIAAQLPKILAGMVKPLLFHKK
Sequence of Androgen receptor (Homo sapiens) (P10275 whole entry, looked up): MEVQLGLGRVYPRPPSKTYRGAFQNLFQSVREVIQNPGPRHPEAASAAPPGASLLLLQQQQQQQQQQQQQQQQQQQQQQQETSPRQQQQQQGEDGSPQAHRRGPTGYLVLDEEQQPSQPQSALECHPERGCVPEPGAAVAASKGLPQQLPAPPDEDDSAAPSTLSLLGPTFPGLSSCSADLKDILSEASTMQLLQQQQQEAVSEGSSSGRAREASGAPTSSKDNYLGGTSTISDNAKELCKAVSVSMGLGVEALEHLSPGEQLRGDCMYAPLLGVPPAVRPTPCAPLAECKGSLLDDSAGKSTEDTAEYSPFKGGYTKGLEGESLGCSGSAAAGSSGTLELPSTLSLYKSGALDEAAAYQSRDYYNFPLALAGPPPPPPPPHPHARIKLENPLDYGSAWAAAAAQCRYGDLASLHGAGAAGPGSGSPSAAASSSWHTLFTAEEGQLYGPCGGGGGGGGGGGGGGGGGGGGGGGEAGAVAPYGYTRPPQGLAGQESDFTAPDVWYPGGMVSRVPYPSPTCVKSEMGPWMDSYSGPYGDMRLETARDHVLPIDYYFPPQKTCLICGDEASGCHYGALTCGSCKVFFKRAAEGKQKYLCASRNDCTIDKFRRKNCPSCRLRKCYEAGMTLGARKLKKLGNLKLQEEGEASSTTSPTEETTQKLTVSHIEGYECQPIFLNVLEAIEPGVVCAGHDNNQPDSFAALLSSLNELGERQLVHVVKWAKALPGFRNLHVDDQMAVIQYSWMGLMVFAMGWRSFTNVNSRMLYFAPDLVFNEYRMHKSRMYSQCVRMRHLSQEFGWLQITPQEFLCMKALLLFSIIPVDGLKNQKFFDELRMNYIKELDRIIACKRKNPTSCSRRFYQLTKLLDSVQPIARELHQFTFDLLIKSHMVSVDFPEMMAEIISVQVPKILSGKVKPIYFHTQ

O=C1NC(c2ccccc2)(c2ccccc2)C(=O)N1COP(=O)(O)O
inactive: [1] | [2] | [3] | [4] | [5] | [6] | [7] | [8] | [9] | [10] | [11] | [12] | [13] | [14] | [15] | [16] | [17]

O=C(O)CNC(=O)CNC(=O)CNC(=O)CSC(=O)c1ccccc1
inactive: [2] | [18] | [3] | [19] | [4] | [5] | [6] | [20] | [7] | [8] | [9] | [10] | [11] | [12] | [13] | [14] | [16] | [17]

CC(=O)Nc1ccc(OC(=O)c2ccccc2OC(C)=O)cc1
inactive: [2] | [18] | [3] | [19] | [4] | [5] | [6] | [20] | [7] | [9] | [10] | [11] | [12] | [14] | [15] | [16] | [17]

CC(=O)O[C@H]1C[C@@H]2CC[C@@]1(C)C2(C)C
inactive: [1] | [3] | [4] | [5] | [6] | [20] | [7] | [8] | [9] | [10] | [11] | [12] | [13] | [14] | [15] | [16] | [17]

COc1cc(OC)nc(O[C@H](C(=O)O)C(OC)(c2ccccc2)c2ccccc2)n1
inactive: [2] | [18] | [3] | [19] | [4] | [5] | [7] | [8] | [9] | [10] | [11] | [12] | [13] | [14] | [15] | [16] | [17]

OC1(c2ccc(Cl)cc2)CCNCC1
inactive: [2] | [18] | [3] | [19] | [4] | [5] | [6] | [20] | [8] | [10] | [11] | [12] | [13] | [14] | [15] | [16] | [17]

COC(=O)c1ccccc1C(=O)O
inactive: [2] | [18] | [3] | [19] | [4] | [5] | [20] | [7] | [8] | [10] | [11] | [12] | [13] | [14] | [15] | [16] | [17]

CCC(=O)c1c(O)cc(O)cc1O
inactive: [2] | [18] | [3] | [19] | [4] | [5] | [20] | [7] | [8] | [9] | [10] | [13] | [14] | [15] | [16] | [17]

CC(=O)OCC(=O)Nc1cc(C#N)cc(NC(=O)COC(C)=O)c1Cl
inactive: [2] | [18] | [3] | [19] | [4] | [5] | [20] | [7] | [8] | [9] | [10] | [11] | [12] | [14] | [15] | [16] | [17]

CCC(C(=O)OCCN1CCOC(c2ccccc2)C1C)c1ccccc1 (stereo not drawn)
inactive: [2] | [18] | [3] | [19] | [4] | [5] | [8] | [10] | [11] | [12] | [14] | [15] | [16] | [17]
active: [6] 23.7 µM

CCCCOCC(C)O (stereo not drawn)
inactive: [2] | [18] | [3] | [19] | [4] | [5] | [6] | [7] | [8] | [9] | [10] | [11] | [12] | [13] | [14] | [15] | [16] | [17]

O=C(Cn1ccnc1[N+](=O)[O-])NCc1ccccc1
inactive: [2] | [18] | [3] | [19] | [5] | [6] | [20] | [7] | [8] | [9] | [10] | [11] | [12] | [13] | [14] | [15] | [16] | [17]

COc1nc(N)nc2nc[nH]c12
inactive: [2] | [18] | [3] | [19] | [4] | [5] | [6] | [7] | [8] | [9] | [10] | [11] | [12] | [13] | [14] | [16] | [17]

OCCN1CCOCC1
inactive: [2] | [18] | [3] | [19] | [4] | [5] | [20] | [7] | [8] | [9] | [10] | [11] | [12] | [13] | [14] | [15] | [16] | [17]

C=CCCCC
inactive: [2] | [18] | [3] | [19] | [4] | [5] | [6] | [20] | [7] | [9] | [10] | [13] | [14] | [15] | [16] | [17]

C/C(=C1\CCOC(=O)S1)N(C=O)Cc1cnc(C)nc1N
inactive: [2] | [18] | [3] | [19] | [5] | [6] | [20] | [7] | [8] | [9] | [10] | [11] | [12] | [13] | [14] | [15] | [16] | [17]
